Measured values as given in PubChem BioAssay (Tox21).
Records with an inconclusive call do not appear. The source made the active and inactive calls. Calls come from the whole dose curve; as a rule, active = well fitted curve in the direction sought with a large enough effect in the repeat runs; inconclusive = weak or mixed curves; inactive = no such curve, though single readings can be large; an effect the other way counts as inactive or inconclusive. Where a SMILES comes first, the peptide text is derived from it. [ ]: non-standard residue; d: D form. pGlu = O=C1CC[C@@H](C(=O)O)N1

Assay: qHTS RealTime-Glo MT Cell Viability Assay in HEK293 cells - 40 hour (AID 1224874); note: nearly all actives have a fitted effect of over 50% in size; note: potency is the fitted concentration of half-maximal effect
Conditions: RealTime-Glo luminescence; max response: hits give low values
Summary of the method: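 Viable HEK293 cells reduce a cell-permeant prosubstrate; the product diffuses out and is consumed by NanoLuc in the medium to give light. Compounds went in after a 5 h incubation and plates were read over the treatment course.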
% is set by controls: 0 for no effect and ±100 for the full control effect.

| Structure (SMILES) | max response | Potency |
| --- | --- | --- |
| O=S(=O)(O)c1cc(O)c(O)c(S(=O)(=O)O)c1 | 0.173% (inactive) | – |
| CCC1C(=O)OCC1Cc1cncn1C (stereo not drawn) | 0.511% (inactive) | – |
| C[C@H]1[C@H](NC(=O)/C(=N/OC(C)(C)C(=O)O)c2csc(N)n2)C(=O)N1S(=O)(=O)O (stereo in doubt) | 5.51% (inactive) | – |
| Nc1ccn([C@@H]2O[C@H](CO)[C@@H](O)C2O)c(=O)n1 (stereo partly drawn) | 6.25% (inactive) | – |
| CC1=NN(c2cc(S(=O)(=O)O)ccc2Cl)C(=O)C1N=Nc1ccccc1 (stereo not drawn) | 8.94% (inactive) | – |
| O=S(=O)(O)c1cccc(S(=O)(=O)O)c1 | 15.6% (inactive) | – |
| CCN[C@H]1C[C@H](C)S(=O)(=O)c2sc(S(N)(=O)=O)cc21 | -0.522% (inactive) | – |
| NCCCC(N)(C(=O)O)C(F)F (stereo not drawn) | 0.24% (inactive) | – |
| CCC(C(=O)NC(=O)NC(C)=O)c1ccccc1 (stereo not drawn) | -7.54% (inactive) | – |
| CC(C)NNC(=O)c1ccncc1 | 9.38% (inactive) | – |
| CC1=CC(=O)[C@H]2C[C@@H]1C2(C)C | -1.77% (inactive) | – |
| CN(C)C(=O)Oc1cccc([N+](C)(C)C)c1 | 6.55% (inactive) | – |
| CC[C@H]1OC(=O)[C@H](C)[C@@H](O[C@H]2C[C@@](C)(OC)[C@@H](O)[C@H](C)O2)[C@H](C)[C@@H](O[C@@H]2O[C@H](C)C[C@H](N(C)C)[C@H]2O)[C@](C)(OC)C[C@@H](C)C(=O)[C@H](C)[C@@H](O)[C@]1(C)O | -20.3% (inactive) | – |
| COC(=O)C1=C(C)NC(C)=C(C(=O)OC(C)C)C1c1cccc2nonc12 (stereo not drawn) | – | 16.9 µM (active) |
| CCCCCCCCCCCCCCC(=O)O | 23.9% (inactive) | – |
| CN1CCC(=C2c3ccccc3CCc3cccnc32)CC1 | -11% (inactive) | – |
| CCOc1ccccc1OCC | 5.1% (inactive) | – |
| CCCc1ncc(C[n+]2ccccc2C)c(N)n1 | 6.68% (inactive) | – |

| Structure (SMILES) | max response | Potency |
| --- | --- | --- |
| CCOC(=O)c1cnc2c(cnn2CC)c1NN=C(C)C | -11.3% (inactive) | – |
| CC(C(=O)O)c1cccc(Oc2ccccc2)c1 (stereo not drawn) | -2.21% (inactive) | – |
| CCNC(=O)[C@@H]1CCCN1C(=O)[C@H](CCCN=C(N)N)NC(=O)[C@H](CC(C)C)NC(=O)CNC(=O)[C@H](Cc1ccc(O)cc1)NC(=O)[C@H](CO)NC(=O)[C@H](Cc1c[nH]c2ccccc12)NC(=O)[C@H](Cc1cnc[nH]1)NC(=O)[C@@H]1CCC(=O)N1 ([pGlu]HWSYGLRP-NHEt) | 7.73% (inactive) | – |
| CC[N+](C)(CC)CCOC(=O)C1c2ccccc2Oc2ccccc21 | 3.05% (inactive) | – |
| C[C@H]1C[C@H]2[C@@H]3CCC4=CC(=O)C=C[C@]4(C)[C@H]3C(=O)C[C@]2(C)[C@@]1(O)C(=O)CO | 0.535% (inactive) | – |
| CCC(C)(CN(C)C)OC(=O)c1ccccc1 (stereo not drawn) | 12.1% (inactive) | – |
| CN1CCN(c2cc3c(nn2)Oc2ccccc2N3C)CC1 | -0.461% (inactive) | – |
| OCCCCCO | 4.41% (inactive) | – |
| CCN[C@@H]1C[C@H](N)[C@@H](OC2OC(CN)=CCC2N)[C@H](O)[C@H]1O[C@H]1OC[C@](C)(O)[C@H](NC)[C@H]1O (stereo partly drawn) | 5.87% (inactive) | – |
| C[N+](C)(C)CCCCCCCCCC[N+](C)(C)C | 9.07% (inactive) | – |
| Nc1c2c(nc3c1CCC3)CCCC2 | 0.303% (inactive) | – |
| CCOCC(C)O (stereo not drawn) | -1.56% (inactive) | – |
| CC[N+](CC)(CC)CCOc1cccc(OCC[N+](CC)(CC)CC)c1OCC[N+](CC)(CC)CC | 2.7% (inactive) | – |
| CCCCN1C=CN(C)C1 | 9.09% (inactive) | – |
| COc1cc(-c2ccc(=O)[nH]n2)ccc1OC(F)F | -5.19% (inactive) | – |
| C=CCCC(=O)O | 7.36% (inactive) | – |
| CC(C#N)(CCC(=O)O)N=NC(C)(C#N)CCC(=O)O (stereo not drawn) | 3.09% (inactive) | – |
| CN(C)CCCCCCN(C)C | -6% (inactive) | – |

Assay: A CellTox Green Cytotoxicity Assay to monitor cytotoxicity in HEK293 cells - 24 hour (AID 1224875); note: nearly all actives have a fitted effect of over 45% in size
Conditions: CellTox Green fluorescence, hits give high values; series mostly up to 76.8 µM
Summary of the method: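 Fluorescence intensity, read at 0, 8, 16, 24, 32 and 40 h of compound treatment, reflected dye binding to DNA of dead HEK293 cells; compounds (23 nL, DMSO) were added 5 h after plating cells with reagent.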

| Structure (SMILES) | outcome | activity change |
| --- | --- | --- |
| O=S(=O)(O)c1cc(O)c(O)c(S(=O)(=O)O)c1 | inactive | – |
| CCC1C(=O)OCC1Cc1cncn1C (stereo not drawn) | inactive | – |
| C[C@H]1[C@H](NC(=O)/C(=N/OC(C)(C)C(=O)O)c2csc(N)n2)C(=O)N1S(=O)(=O)O (stereo in doubt) | inactive | – |
| Nc1ccn([C@@H]2O[C@H](CO)[C@@H](O)C2O)c(=O)n1 (stereo partly drawn) | inactive | – |
| CC1=NN(c2cc(S(=O)(=O)O)ccc2Cl)C(=O)C1N=Nc1ccccc1 (stereo not drawn) | inactive | – |
| O=S(=O)(O)c1cccc(S(=O)(=O)O)c1 | inactive | – |
| CCN[C@H]1C[C@H](C)S(=O)(=O)c2sc(S(N)(=O)=O)cc21 | inactive | – |
| NCCCC(N)(C(=O)O)C(F)F (stereo not drawn) | inactive | – |
| CCC(C(=O)NC(=O)NC(C)=O)c1ccccc1 (stereo not drawn) | inactive | – |
| CC(C)NNC(=O)c1ccncc1 | inactive | – |
| NCCCC[C@H](N[C@@H](CCc1ccccc1)C(=O)O)C(=O)N1CCC[C@H]1C(=O)O | inactive | – |
| CC1=CC(=O)[C@H]2C[C@@H]1C2(C)C | inactive | – |
| CN(C)C(=O)Oc1cccc([N+](C)(C)C)c1 | inactive | – |
| CC[C@H]1OC(=O)[C@H](C)[C@@H](O[C@H]2C[C@@](C)(OC)[C@@H](O)[C@H](C)O2)[C@H](C)[C@@H](O[C@@H]2O[C@H](C)C[C@H](N(C)C)[C@H]2O)[C@](C)(OC)C[C@@H](C)C(=O)[C@H](C)[C@@H](O)[C@]1(C)O | inactive | – |
| COC(=O)C1=C(C)NC(C)=C(C(=O)OC(C)C)C1c1cccc2nonc12 (stereo not drawn) | inactive | – |
| CCCCCCCCCCCCCCC(=O)O | inactive | – |
| CN1CCC(=C2c3ccccc3CCc3cccnc32)CC1 | inactive | – |
| CCOc1ccccc1OCC | inactive | – |
| CCCc1ncc(C[n+]2ccccc2C)c(N)n1 | inactive | – |

| Structure (SMILES) | outcome | activity change |
| --- | --- | --- |
| CC(C(=O)O)c1cccc(Oc2ccccc2)c1 (stereo not drawn) | inactive | – |
| CCNC(=O)[C@@H]1CCCN1C(=O)[C@H](CCCN=C(N)N)NC(=O)[C@H](CC(C)C)NC(=O)CNC(=O)[C@H](Cc1ccc(O)cc1)NC(=O)[C@H](CO)NC(=O)[C@H](Cc1c[nH]c2ccccc12)NC(=O)[C@H](Cc1cnc[nH]1)NC(=O)[C@@H]1CCC(=O)N1 ([pGlu]HWSYGLRP-NHEt) | inactive | – |
| C[N+]1(C)[C@@H]2CC(OC(=O)[C@H](CO)c3ccccc3)C[C@H]1[C@@H]1O[C@@H]12 (stereo partly drawn) | inactive | – |
| CC[N+](C)(CC)CCOC(=O)C1c2ccccc2Oc2ccccc21 | inactive | – |
| C[C@H]1C[C@H]2[C@@H]3CCC4=CC(=O)C=C[C@]4(C)[C@H]3C(=O)C[C@]2(C)[C@@]1(O)C(=O)CO | inactive | – |
| CCC(C)(CN(C)C)OC(=O)c1ccccc1 (stereo not drawn) | inactive | – |
| CN1CCN(c2cc3c(nn2)Oc2ccccc2N3C)CC1 | – | -12.9% [at 15.8 µM] (inactive) |
| OCCCCCO | inactive | – |
| CCN[C@@H]1C[C@H](N)[C@@H](OC2OC(CN)=CCC2N)[C@H](O)[C@H]1O[C@H]1OC[C@](C)(O)[C@H](NC)[C@H]1O (stereo partly drawn) | – | 6.99% [at 0.29 µM] (inactive) |
| C[N+](C)(C)CCCCCCCCCC[N+](C)(C)C | inactive | – |
| Nc1c2c(nc3c1CCC3)CCCC2 | inactive | – |
| CCOCC(C)O (stereo not drawn) | inactive | – |
| CC[N+](CC)(CC)CCOc1cccc(OCC[N+](CC)(CC)CC)c1OCC[N+](CC)(CC)CC | inactive | – |
| CCCCN1C=CN(C)C1 | – | -7.42% [at 15.8 µM] (inactive) |
| COc1cc(-c2ccc(=O)[nH]n2)ccc1OC(F)F | inactive | – |
| C=CCCC(=O)O | inactive | – |
| CC(C#N)(CCC(=O)O)N=NC(C)(C#N)CCC(=O)O (stereo not drawn) | inactive | – |
| CN(C)CCCCCCN(C)C | inactive | – |
